A short description of the experiment: chemical genetic growth profiling, strain panel (AID 1159580).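 Note: tested at 20 µM; growth read once vehicle control cultures reached saturation at 30 °C; 1 = growth at the plate median or of vehicle wells; lower values mean less growth of the strain.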 The following applies: S. cerevisiae deletion strains, growth OD.
Setting [1] is: locus YAL013W, strain DEP1, stronger effect = lower value.
Where [2] appears, read: locus YAL040C, strain CLN3, stronger effect = lower value.
Where [3] appears, read: locus YCL061C, strain MRC1 (second series), stronger effect = lower value.
Setting [4] is: locus YER002W, strain NOP16, stronger effect = lower value.
Setting [5] is: locus YNL153C, strain GIM3, stronger effect = lower value.
The mark [6] stands for this setting: locus YNL175C, strain NOP13, stronger effect = lower value.
[7] abbreviates: locus YNL197C, strain WHI3, stronger effect = lower value.
Where [8] appears, read: locus YNL224C, strain SQS1, stronger effect = lower value.
[9] abbreviates: locus YOR083W, strain WHI5 (second series), stronger effect = lower value.

Each structure is given as a SMILES string. In all, about 5,500 compounds went through this assay and about 2,000 (36%) were called active. Not shown: some 18% with an inconclusive outcome. Cut-off read from the data, not from the text of the source: active = normalized growth mostly below about 0.91 (no sharp cut-off); inconclusive = no clear call, values can overlap the other calls; inactive = mostly above about 0.92. The list shows a part of the results.

Regarding `c1cnc2c(c1)ccc1cccnc12`, the normalized growth by setting is: under setting [1], 0.0762 (active); under setting [2], 1.07 (inactive); under setting [3], 0.0542 (active); (locus YDR363W, strain ESC2, stronger effect = lower value) 0.0973 (active); under setting [4], 0.0834 (active); (locus YGR078C, strain PAC10, stronger effect = lower value) 0.109 (active). The normalized growth runs as follows: (locus YJR075W, strain HOC1, stronger effect = lower value) 0.0769 (active); under setting [5], 0.103 (active); under setting [6], 0.0953 (active); under setting [7], 0.0905 (active); under setting [8], 0.123 (active); (locus YNL322C, strain KRE1, stronger effect = lower value) 0.0666 (active). Also, the normalized growth under setting [9] is 0.0868 (active).

On to `Oc1ccccc1O`, for which the normalized growth by setting is: under setting [1], 0.966 (inactive); under setting [2], 0.983 (inactive); under setting [3], 0.971 (inactive); under setting [4], 1 (inactive); (locus YGR229C, strain SMI1, stronger effect = lower value) 0.904 (inactive); under setting [5], 1.03 (inactive). The normalized growth is, setting by setting: under setting [6], 1.02 (inactive); under setting [7], 1.02 (inactive); under setting [8], 0.999 (inactive); under setting [9], 1.03 (inactive).

Values taken from PubChem BioAssay AID1159580 (chemical genetic matrix, 2015).
